KCNQ2 pot = enhances the rat KCNQ2 potassium channel. O88943. CHO-K1 KCNQ2, FluxOR thallium flux fluorescence; active compounds read high. B-score at 10 µM. 0.54% of 310,000 active. AID 2239;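 active means fluorescence ratio B-score at least 3 SD of library B-scores, with initial fluorescence B-score within 3 of them, cut at about 5.3 in these data; same plate scores as AID 2156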;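 further: B-score of peak minus minimum over baseline fluorescence ratio after K+ and Tl+ stimulus; positive B-score means potentiation of KCNQ2 with more thallium influx and brighter signal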
Target sequence (O88943 whole entry, looked up): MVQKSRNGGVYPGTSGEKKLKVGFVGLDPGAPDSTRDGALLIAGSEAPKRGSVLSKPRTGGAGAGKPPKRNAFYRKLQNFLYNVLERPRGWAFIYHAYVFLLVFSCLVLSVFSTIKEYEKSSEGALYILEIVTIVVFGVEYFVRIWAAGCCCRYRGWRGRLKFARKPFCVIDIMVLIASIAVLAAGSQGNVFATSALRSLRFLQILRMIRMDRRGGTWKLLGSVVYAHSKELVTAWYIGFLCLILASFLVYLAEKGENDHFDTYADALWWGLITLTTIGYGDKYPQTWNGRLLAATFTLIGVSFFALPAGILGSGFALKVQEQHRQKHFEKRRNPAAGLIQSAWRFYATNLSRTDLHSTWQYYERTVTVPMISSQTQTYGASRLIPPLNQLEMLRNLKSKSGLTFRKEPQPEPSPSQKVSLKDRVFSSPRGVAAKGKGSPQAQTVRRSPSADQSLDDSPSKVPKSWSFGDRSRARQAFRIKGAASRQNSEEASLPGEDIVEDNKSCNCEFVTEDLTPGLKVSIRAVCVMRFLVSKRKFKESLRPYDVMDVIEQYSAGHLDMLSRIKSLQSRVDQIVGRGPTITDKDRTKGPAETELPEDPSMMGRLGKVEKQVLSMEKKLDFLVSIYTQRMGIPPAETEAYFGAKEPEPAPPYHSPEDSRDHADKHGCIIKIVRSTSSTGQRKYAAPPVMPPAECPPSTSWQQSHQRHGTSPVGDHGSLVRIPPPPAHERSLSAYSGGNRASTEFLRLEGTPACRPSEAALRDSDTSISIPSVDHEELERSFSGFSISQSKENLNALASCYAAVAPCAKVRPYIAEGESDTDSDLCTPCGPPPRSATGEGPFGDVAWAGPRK
KCNQ2 inh = blocks the rat KCNQ2 potassium channel; O88943; CHO-K1 KCNQ2, FluxOR thallium flux, 20 min; active compounds read low; B-score at 10 µM; 1.1% of 310,000 active;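 active means fluorescence ratio B-score at most minus 3 library SDs, with starting brightness B-score within 2 library SDs, cut at about -5.5 in these data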
Of the large screens only hits and unclear results are named; the others gave an inactive call. Compounds with a hit are over-represented: about 1.6% of the library has one in this group of screens.

O=C(NC(Nc1nc2ccc([N+](=O)[O-])cc2s1)(C(F)(F)F)C(F)(F)F)c1ccccc1Cl	KCNQ2 inh -10
O=C(NCC(=O)N(Cc1ccccc1)C(C(=O)NCC1CCCO1)c1ccccc1)c1cccs1 (centres undefined)	KCNQ2 inh -5.6
CCN(C(=O)/C=C/c1ccc2c(c1)OCO2)c1ccccc1	KCNQ2 inh -6
CCN(CCCNC(=O)CCCN1C(=O)COc2ccc(C)cc21)c1cccc(C)c1	KCNQ2 inh -6.3
COc1ccc(OC)c(C2=Nn3c(nnc3-c3cc(C)[nH]n3)SC2)c1	none (no result: KCNQ2 pot)
Oc1ccc(NCc2cccc(OCc3ccccc3)c2)cc1	none (no result: KCNQ2 pot)
CC1=C(C(=O)Nc2ccccc2F)C(c2ccsc2)C2=C(CC(c3ccccc3)CC2=O)N1 (centres undefined)	KCNQ2 inh -6.07
Cc1c(C(=O)Nc2cccc([N+](=O)[O-])c2)cnn1-c1ccccc1	none
COc1ccc(C(CNC(=O)COc2ccccc2C)N2CCCC2)cc1 (centres undefined)	none (no result: KCNQ2 pot)
Cc1c(C(=O)Nc2c(C)n(C)n(-c3ccccc3)c2=O)oc2ccc(Cl)cc12	none
COc1cccc(C(=O)NCC(c2cccs2)N2CCc3ccccc32)c1 (centres undefined)	none (no result: KCNQ2 pot)
CCOCCOC(=O)C1=C(C)NC2=C(C(=O)CC(c3cccs3)C2)C1c1ccsc1 (centres undefined)	none (no result: KCNQ2 pot)
CC(C)(C)NC(=O)COC(=O)c1ccc2c(c1)C(=O)N(Cc1ccco1)C2=O	none
Cc1ccccc1NC(C)C(=O)N/N=C/c1ccccc1OCc1cccc(Br)c1 (centres undefined)	KCNQ2 inh -8.3
CC1(C)CC2CC(C)(CN2C(=S)NC(=O)c2ccccc2Cl)C1 (centres undefined)	KCNQ2 pot 10.3
CCCn1c(/N=C/c2ccccc2O)nc2ccccc21	none
Clc1cccc(N/N=C(\Cc2nc3ccccc3[nH]2)c2ccccc2)c1	KCNQ2 inh -6.3
Cc1ccc(NC2=C/C(=N\S(=O)(=O)c3cccs3)c3ccccc3C2=O)c(C)c1	none (no result: KCNQ2 pot)
CCN(CC(=O)NC1CCS(=O)(=O)C1)S(=O)(=O)c1c(C)c(C)cc(C)c1C (centres undefined)	none
Fc1ccc2nc(Nc3nc4c(F)cccc4s3)sc2c1	KCNQ2 pot 14.5
O=C(c1sc2ccccc2c1Cl)N1CCN(c2ccc(F)cc2)CC1	KCNQ2 inh -6.6
O=C(O)c1cc(O)ccc1NC(=O)C(c1ccccc1)c1ccccc1	none
COC(=O)CN(c1ccc(F)cc1)S(=O)(=O)c1ccccc1	none
CCONc1ncnc2nonc12	none
COc1cc(-c2nc(-c3ccccc3)c(-c3cccs3)[nH]2)cc(OC)c1OC	none (no result: KCNQ2 pot)
CCOC(=O)C1=C(C)NC(C)=C(C(=O)OCC)C1c1ccccc1/C=C/C(=O)OC(C)(C)C	KCNQ2 inh -6.7
Cc1ccc(S(=O)(=O)N2CCC(=O)N(C(COCc3cccc(Cl)c3)Cc3ccccc3)CC2)cc1 (centres undefined)	none (no result: KCNQ2 pot)
CSc1ccc(/C=C(\C#N)C(=O)Nc2cccc(C)c2)cc1	none (no result: KCNQ2 pot)
COc1ccccc1-c1cc(C(=O)NC2CCN(C)CC2)c2ccc(Cl)c(C)c2n1	KCNQ2 inh -5.75
CCn1c(=O)c(=O)[nH]c2cc(C(=O)N(C)Cc3ccc(OC)c(F)c3)ccc21	none
O=C(Nc1cc(C(F)(F)F)ccc1Cl)C(Sc1ccccn1)c1ccccc1 (centres undefined)	none (no result: KCNQ2 pot)
Cc1cc(C)n(-c2nc(-n3nc(C)cc3C)c3c4c(sc3n2)COC(C)(C)C4)n1	KCNQ2 inh -8
Cc1ccc(S(=O)(=O)N2CCC3(CC2)OCCN3S(=O)(=O)c2c(C)cc(C)cc2C)cc1	none (no result: KCNQ2 pot)
CCCCCCCNC(=O)C1(CC2CC(c3ccc(Cl)cc3)=NO2)CCN(C(=O)OC(C)(C)C)CC1 (centres undefined)	none (no result: KCNQ2 pot)
CC(C)CC1Nc2ccc(C(=O)NCCCN3CCOCC3)cc2NC1=O (centres undefined)	none
O=C(CCCc1ccccc1)Nc1ccnn1C1CCN(Cc2ccc(CO)o2)CC1	none (no result: KCNQ2 pot)
CCCCCCN(C(=O)CCl)c1ccccc1	none (no result: KCNQ2 pot)
O=c1[nH]cnc2c1sc1nc(-c3ccccc3)c3c(c12)CCCC3	none
CC1=CC(C)(C)N(C(=O)c2ccccc2)c2ccccc21	KCNQ2 inh -5.6
Cc1ccc(NC(=O)C2CCN(S(=O)(=O)c3ccc(N4CCCC4=O)cc3)CC2)cc1Cl	none
CN1C(CC(=O)Nc2ccc(Cl)cc2Cl)c2ccccc2CC1(C)C (centres undefined)	none (no result: KCNQ2 pot)
CC[C@@H]1[C@H]2CCCC(=O)N3CC[C@@H](C[C@@H]1OC(=O)Nc1ccccc1)[C@@H]23	none
Cc1ccc(CS/C(Nc2ccccc2C)=C(\C#N)C(=O)NCc2ccco2)c(C)c1	none (no result: KCNQ2 pot)
COc1cc(NS(=O)(=O)c2c(C)oc3c(F)c(F)c(F)c(F)c23)cc(OC)c1OC	KCNQ2 inh -6.65
O=C(COc1ccc(Br)cc1)N1CCC(c2ccccc2)C1 (centres undefined)	KCNQ2 inh -5.6
COc1ccc(N(C)S(=O)(=O)c2cccc(C(=O)OC(C(=O)Nc3cc(C)cc(C)c3)c3ccccc3)c2)cc1 (centres undefined)	KCNQ2 inh -5.7
Nc1nc(SCC(=O)Nc2cccc(Oc3ccccc3)c2)n[nH]1	KCNQ2 pot 6.44
CC(C)c1ccc(NC2CCCN(C(=O)CCN3CCCCO3)C2)cc1 (centres undefined)	none
COC(=O)c1c(NC(=O)CCc2ccc(C)o2)sc(C)c1C	KCNQ2 inh -5.9
Cc1ccsc1/C=N/NC(=O)Cc1ccc(Cl)cc1	none (no result: KCNQ2 pot)
O=C(NCC(c1cccs1)N1CCOCC1)c1ccccc1NS(=O)(=O)c1ccc(Cl)c([N+](=O)[O-])c1 (centres undefined)	KCNQ2 inh -6.2
S=C1NC[C@H](c2ccccc2)N1CCCCC1CCCCC1	none
CC1C/C(=C\c2ccccc2[N+](=O)[O-])c2nc3ccccc3c(C(=O)O)c2C1 (centres undefined)	KCNQ2 inh -5.78
O=C(OCC(=O)N1CCN(C(=O)c2ccco2)CC1)c1cc(-c2ccccc2)nc2ccccc12	none (no result: KCNQ2 pot)
CC1CN(C(=O)CCC(=O)NCc2ccc(F)cc2)c2ccccc2S1 (centres undefined)	none (no result: KCNQ2 pot)
O=C(CSC1CCCCC1)Nc1ccccc1Br	KCNQ2 pot 6.9
Cc1cc(C)c(NC(=O)Cn2c(=O)c3cccn3c3ccccc32)c(C)c1	none (no result: KCNQ2 pot)
CC(C)Cn1c2c(c(O)c(C(=O)Nn3c(Cc4ccccc4)nc4ccccc4c3=O)c1=O)CCCC2	KCNQ2 inh -6.3
CCn1c2ccccc2c2cc(NC(=O)C(C)Oc3ccc(OC)cc3)ccc21 (centres undefined)	KCNQ2 inh -6.2
C/C(=N\O)C(C)(C)Nc1cccc(Br)c1	none (no result: KCNQ2 pot)
Cc1ccccc1N/C(SCc1ccc(Cl)cc1)=C(/C#N)C(=O)NCc1ccco1	KCNQ2 inh -7
COc1cc(-c2nc(-c3ccc4c(c3)-c3ccccc3S4(=O)=O)c(-c3ccccc3)[nH]2)cc(OC)c1OC	KCNQ2 inh -7
O=S(=O)(c1ccc(Cl)s1)N1CCN(CCc2ccccc2)CC1	none
CCOC(=O)c1c(-c2ccccc2)csc1NC(=O)CSc1nnc(C)s1	none (no result: KCNQ2 pot)
CCCSc1nc(N2CCOCC2)c2c(c1C#N)CC(C)(C)SC2	none
COc1ccc(N/C(=N/c2nc(C)cc(C)n2)NC(=O)c2ccccc2)cc1	none
COc1cc(CN2CCN(CCCc3ccccc3)C(CCO)C2)cc(OC)c1O (centres undefined)	none
Cc1ccc(OCC(O)CNC2CCCC2)c(C)c1 (centres undefined)	none (no result: KCNQ2 pot)
